Assay results taken from PubChem BioAssay (NCATS).
Records with an inconclusive call do not appear. Where a call stands in place of a potency, no number is given. Active and inactive are the calls of the source. Calls come from the whole dose curve; as a rule, active = well fitted inhibition curve with a large enough effect; inconclusive = small, poorly fitted or top-dose-only effect; inactive = flat fitted curve, though single readings scatter.

Tests used:
Experiment in all cases: qHTS profiling for inhibitors of Plasmodium falciparum proliferation (AID 504749); note: nearly all actives have a fitted effect of over 60% in size
Details in all cases: P. falciparum in erythrocytes, SYBR Green DNA, 72 h; series mostly up to 28.7 µM
[1] = system: CP315
Method in brief: (§1)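 In a 72 h erythrocytic culture (37 C, humidified, 5% CO2) at 2.5% hematocrit and 0.3% starting parasitemia, compounds were tested; SYBR Green I in detergent lysis buffer stained parasite DNA overnight.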

[2] = system: DIV30
Method in brief: as §1

[3] = system: FAB9
Method in brief: as §1

[4] = system: ICS
Method in brief: as §1

[5] = system: P93_24
Method in brief: as §1

[6] = system: P94_40
Method in brief: as §1

[7] = system: PAD
Method in brief: as §1

[8] = system: CP325
Method in brief: as §1

[9] = system: DFO2036
Method in brief: as §1

[10] = system: DIV17
Method in brief: as §1

[11] = system: ECU
Method in brief: as §1

[12] = system: GB4
Method in brief: as §1

[13] = system: HB3
Method in brief: as §1

[14] = system: CP305
Method in brief: as §1

[15] = system: CP329
Method in brief: as §1

[16] = system: DIV14
Method in brief: as §1

[17] = system: Dd2
Method in brief: as §1

[18] = system: JCK
Method in brief: as §1

[19] = system: N140
Method in brief: as §1

[20] = system: CP335
Method in brief: as §1
Potency is the fitted concentration of half-maximal effect.

Structure (SMILES) | Potency [1] | Potency [2] | Potency [3] | Potency [4] | Potency [5] | Potency [6] | Potency [7] | Potency [8] | Potency [9] | Potency [10] | Potency [11] | Potency [12] | Potency [13] | Potency [14] | Potency [15] | Potency [16] | Potency [17] | Potency [18] | Potency [19] | Potency [20]
Cc1ccc(S(=O)(=O)N[C@@H](CCCCN)C(=O)CCl)cc1 | inactive | inactive | inactive | 12.6 µM (active) | 10 µM (active) | 11.2 µM (active) | 12.6 µM (active) | – | – | – | – | – | – | – | – | – | – | – | – | –
CC(C)(N)Cc1ccc(Cl)cc1 | inactive | inactive | inactive | inactive | inactive | inactive | inactive | inactive | inactive | inactive | inactive | 8.49 µM (active) | inactive | – | – | – | – | – | – | –
CC[C@@H](CO)NC(=O)[C@@H]1C=C2c3cccc4[nH]cc(c34)C[C@H]2N(C)C1 | inactive | inactive | inactive | inactive | inactive | inactive | inactive | inactive | inactive | inactive | inactive | inactive | inactive | inactive | inactive | inactive | inactive | inactive | inactive | –
CN1C[C@H](CNC(=O)OCc2ccccc2)C[C@@H]2c3cccc4c3c(cn4C)C[C@H]21 | – | 15.1 µM (active) | inactive | 7.08 µM (active) | 5.01 µM (active) | 6.31 µM (active) | – | – | 8.91 µM (active) | 15.1 µM (active) | 11.2 µM (active) | 8.49 µM (active) | – | – | – | 8.49 µM (active) | 7.94 µM (active) | inactive | 12.6 µM (active) | 6.75 µM (active)
NCC1(CC(=O)O)CCCCC1 | inactive | inactive | inactive | inactive | inactive | inactive | inactive | inactive | inactive | inactive | inactive | inactive | inactive | inactive | inactive | inactive | inactive | inactive | inactive | –
O=c1[nH]c2ccccc2n1C1CCN(CCCC(c2ccc(F)cc2)c2ccc(F)cc2)CC1 | – | inactive | inactive | 14.1 µM (active) | – | inactive | inactive | – | inactive | inactive | inactive | inactive | 10 µM (active) | inactive | inactive | inactive | 7.94 µM (active) | inactive | – | 13.5 µM (active)
CCN(CC)CCN1C(=O)CN=C(c2ccccc2F)c2cc(Cl)ccc21 | inactive | inactive | inactive | – | – | – | inactive | inactive | inactive | inactive | inactive | – | inactive | inactive | – | – | – | inactive | inactive | –
Fc1ccc(C(OCCN2CCN(CCCc3ccccc3)CC2)c2ccc(F)cc2)cc1 | – | – | – | 3.55 µM (active) | 4.47 µM (active) | 7.94 µM (active) | 8.91 µM (active) | 15.1 µM (active) | 11.2 µM (active) | 10.7 µM (active) | 10 µM (active) | 15.1 µM (active) | 8.91 µM (active) | 10.7 µM (active) | – | 10.7 µM (active) | – | 11.2 µM (active) | 5.01 µM (active) | 9.53 µM (active)
CCN(CC)CCOC(=O)C(O)(c1ccccc1)c1ccccc1 | inactive | inactive | inactive | inactive | inactive | inactive | inactive | inactive | inactive | inactive | inactive | inactive | inactive | inactive | inactive | – | inactive | inactive | inactive | –
CC(C)(C)CC(C)(C)c1ccc(O)cc1 | inactive | inactive | inactive | – | inactive | – | inactive | inactive | inactive | – | – | – | – | inactive | inactive | – | – | inactive | inactive | inactive
C#CCOC(C(=O)OCCN(C)C)(c1ccccc1)c1ccccc1 | inactive | inactive | inactive | – | – | inactive | inactive | inactive | inactive | – | – | inactive | inactive | inactive | inactive | inactive | – | inactive | inactive | –
